Assay results published in the supplement of paper PMC11732987, “Enantioselective OTUD7B fragment discovery through chemoproteomics screening and high-throughput optimisation” (Communications Chemistry, 2025).

Assays:
Experiment in all cases: log2 ratio of Biotin-Ahx-Ub-VS probe labelling (fragment/DMSO); higher = less target engagement (more negative = stronger competition), active = hit call of the paper (q ≤ 0.05, log2 ratio ≤ -1)
Conditions in all cases: compound concentration: 200 uM; treatment time: 3 h
[1] = biological target: USP16 (UniProt Q9Y5T5)
Method in brief: (§1)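 HEK293T lysate in Tris/CHAPS/IGEPAL buffer with protease inhibitors (495 µg per sample) was given fragment at 200 µM or vehicle for 3 h, in triplicate. It then received Biotin-Ahx-Ub-VS at 0.5 µM final for 1 h. Labelled DUBs were NeutrAvidin-enriched, digested with LysC and trypsin, and run by diaPASEF LC-MS/MS. Values are average log2 fragment/vehicle ratios by unpaired t-test on global-median-normalised Spectronaut quantities of proteins with ≥2 unique peptides.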

[2] = biological target: T1, USP19 (UniProt O94966)
T1 sequence (whole entry): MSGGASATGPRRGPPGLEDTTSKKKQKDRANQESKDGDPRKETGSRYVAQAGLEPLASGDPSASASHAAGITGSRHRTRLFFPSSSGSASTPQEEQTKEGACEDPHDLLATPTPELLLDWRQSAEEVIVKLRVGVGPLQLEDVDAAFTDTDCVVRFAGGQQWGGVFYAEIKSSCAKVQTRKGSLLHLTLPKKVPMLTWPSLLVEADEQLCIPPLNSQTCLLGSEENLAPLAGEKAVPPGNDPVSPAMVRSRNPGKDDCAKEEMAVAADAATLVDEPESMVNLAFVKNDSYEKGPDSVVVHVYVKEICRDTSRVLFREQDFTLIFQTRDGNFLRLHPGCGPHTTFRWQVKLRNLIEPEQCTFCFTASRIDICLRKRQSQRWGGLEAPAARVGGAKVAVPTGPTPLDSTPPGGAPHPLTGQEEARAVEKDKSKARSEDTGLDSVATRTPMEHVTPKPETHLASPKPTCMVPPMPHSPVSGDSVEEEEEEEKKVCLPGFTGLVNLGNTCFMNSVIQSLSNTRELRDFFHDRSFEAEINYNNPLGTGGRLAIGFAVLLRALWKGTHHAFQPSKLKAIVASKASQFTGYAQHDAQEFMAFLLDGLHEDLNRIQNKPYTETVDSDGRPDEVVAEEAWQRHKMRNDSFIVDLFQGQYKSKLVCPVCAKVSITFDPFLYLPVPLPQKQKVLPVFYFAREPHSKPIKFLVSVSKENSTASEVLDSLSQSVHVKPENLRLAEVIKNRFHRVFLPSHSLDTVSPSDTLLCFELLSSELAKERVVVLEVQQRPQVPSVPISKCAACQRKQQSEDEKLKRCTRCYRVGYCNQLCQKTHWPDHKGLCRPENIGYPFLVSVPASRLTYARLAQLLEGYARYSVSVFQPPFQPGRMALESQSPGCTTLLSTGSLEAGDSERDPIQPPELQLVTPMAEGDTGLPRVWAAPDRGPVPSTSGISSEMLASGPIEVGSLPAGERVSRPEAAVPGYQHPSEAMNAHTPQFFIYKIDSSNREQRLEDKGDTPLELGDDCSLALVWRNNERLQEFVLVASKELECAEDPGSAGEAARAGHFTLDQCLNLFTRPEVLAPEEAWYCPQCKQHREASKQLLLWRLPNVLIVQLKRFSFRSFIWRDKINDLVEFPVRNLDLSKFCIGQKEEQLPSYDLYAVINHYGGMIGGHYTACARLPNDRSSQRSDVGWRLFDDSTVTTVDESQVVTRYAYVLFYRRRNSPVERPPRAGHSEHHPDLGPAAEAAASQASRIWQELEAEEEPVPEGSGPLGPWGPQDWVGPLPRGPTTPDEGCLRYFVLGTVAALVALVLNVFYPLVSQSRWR
Method in brief: as §1

[3] = biological target: USP24 (UniProt Q9UPU5)
Method in brief: as §1

[4] = biological target: T2, USP25 (UniProt Q9UHP3)
T2 sequence (whole entry): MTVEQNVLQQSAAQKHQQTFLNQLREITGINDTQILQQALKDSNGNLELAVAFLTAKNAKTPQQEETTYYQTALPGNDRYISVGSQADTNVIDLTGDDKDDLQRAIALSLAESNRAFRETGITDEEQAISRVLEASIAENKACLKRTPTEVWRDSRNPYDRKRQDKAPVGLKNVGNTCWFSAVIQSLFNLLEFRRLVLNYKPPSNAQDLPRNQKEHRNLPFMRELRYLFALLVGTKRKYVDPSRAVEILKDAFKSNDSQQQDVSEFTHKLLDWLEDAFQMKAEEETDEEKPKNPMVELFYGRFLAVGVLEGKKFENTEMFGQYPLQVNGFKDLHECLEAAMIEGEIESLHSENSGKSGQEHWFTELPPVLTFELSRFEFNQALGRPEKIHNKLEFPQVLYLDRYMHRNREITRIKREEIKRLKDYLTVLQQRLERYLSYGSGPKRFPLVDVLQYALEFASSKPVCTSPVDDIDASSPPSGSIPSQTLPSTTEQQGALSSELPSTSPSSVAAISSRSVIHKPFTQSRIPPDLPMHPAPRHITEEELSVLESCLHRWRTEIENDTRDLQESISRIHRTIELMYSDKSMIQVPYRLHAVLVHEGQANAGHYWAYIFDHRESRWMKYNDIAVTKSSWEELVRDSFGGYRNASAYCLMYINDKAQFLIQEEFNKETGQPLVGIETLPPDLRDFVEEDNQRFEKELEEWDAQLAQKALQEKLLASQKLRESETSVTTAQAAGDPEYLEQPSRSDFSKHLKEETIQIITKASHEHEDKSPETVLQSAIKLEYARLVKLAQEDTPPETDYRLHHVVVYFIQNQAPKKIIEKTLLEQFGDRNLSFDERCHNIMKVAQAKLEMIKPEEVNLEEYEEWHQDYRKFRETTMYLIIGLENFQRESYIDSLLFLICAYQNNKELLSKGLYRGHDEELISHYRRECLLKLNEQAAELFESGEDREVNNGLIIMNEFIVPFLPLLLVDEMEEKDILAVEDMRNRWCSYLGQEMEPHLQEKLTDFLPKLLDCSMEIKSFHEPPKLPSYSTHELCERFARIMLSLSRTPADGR
Method in brief: as §1

[5] = biological target: T3, USP28 (UniProt Q96RU2)
T3 sequence (whole entry): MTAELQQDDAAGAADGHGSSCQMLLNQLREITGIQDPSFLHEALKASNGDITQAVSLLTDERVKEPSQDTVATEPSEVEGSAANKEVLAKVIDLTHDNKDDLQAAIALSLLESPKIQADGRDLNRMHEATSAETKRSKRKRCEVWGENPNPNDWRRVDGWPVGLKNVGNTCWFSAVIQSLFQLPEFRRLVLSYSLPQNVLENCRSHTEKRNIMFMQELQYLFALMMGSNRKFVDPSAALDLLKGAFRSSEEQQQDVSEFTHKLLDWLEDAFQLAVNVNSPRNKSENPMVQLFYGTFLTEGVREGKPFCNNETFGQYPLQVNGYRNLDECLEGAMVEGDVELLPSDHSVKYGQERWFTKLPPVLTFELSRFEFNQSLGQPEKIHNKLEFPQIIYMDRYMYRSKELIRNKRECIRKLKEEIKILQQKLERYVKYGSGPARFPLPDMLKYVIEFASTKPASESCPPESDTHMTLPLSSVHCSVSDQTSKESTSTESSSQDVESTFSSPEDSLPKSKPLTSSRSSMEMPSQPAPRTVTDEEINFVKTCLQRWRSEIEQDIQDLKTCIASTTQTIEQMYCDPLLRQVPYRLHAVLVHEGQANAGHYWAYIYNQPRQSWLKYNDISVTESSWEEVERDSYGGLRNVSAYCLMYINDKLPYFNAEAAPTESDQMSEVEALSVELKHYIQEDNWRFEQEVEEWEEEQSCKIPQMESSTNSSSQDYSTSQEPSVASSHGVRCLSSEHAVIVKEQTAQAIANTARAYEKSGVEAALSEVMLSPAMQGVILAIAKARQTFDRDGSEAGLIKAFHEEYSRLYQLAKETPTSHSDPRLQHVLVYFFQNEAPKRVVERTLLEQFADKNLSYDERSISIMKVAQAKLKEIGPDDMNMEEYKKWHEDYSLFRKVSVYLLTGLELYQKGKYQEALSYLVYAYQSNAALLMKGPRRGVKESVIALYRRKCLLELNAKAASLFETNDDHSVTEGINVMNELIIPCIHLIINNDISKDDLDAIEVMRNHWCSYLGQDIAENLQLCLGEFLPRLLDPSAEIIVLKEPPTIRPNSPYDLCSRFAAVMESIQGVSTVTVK
Method in brief: as §1

Measured: log2 ratio of Biotin-Ahx-Ub-VS probe labelling

USP16, sequence (Q9Y5T5 whole entry, looked up, the tested form may be a part): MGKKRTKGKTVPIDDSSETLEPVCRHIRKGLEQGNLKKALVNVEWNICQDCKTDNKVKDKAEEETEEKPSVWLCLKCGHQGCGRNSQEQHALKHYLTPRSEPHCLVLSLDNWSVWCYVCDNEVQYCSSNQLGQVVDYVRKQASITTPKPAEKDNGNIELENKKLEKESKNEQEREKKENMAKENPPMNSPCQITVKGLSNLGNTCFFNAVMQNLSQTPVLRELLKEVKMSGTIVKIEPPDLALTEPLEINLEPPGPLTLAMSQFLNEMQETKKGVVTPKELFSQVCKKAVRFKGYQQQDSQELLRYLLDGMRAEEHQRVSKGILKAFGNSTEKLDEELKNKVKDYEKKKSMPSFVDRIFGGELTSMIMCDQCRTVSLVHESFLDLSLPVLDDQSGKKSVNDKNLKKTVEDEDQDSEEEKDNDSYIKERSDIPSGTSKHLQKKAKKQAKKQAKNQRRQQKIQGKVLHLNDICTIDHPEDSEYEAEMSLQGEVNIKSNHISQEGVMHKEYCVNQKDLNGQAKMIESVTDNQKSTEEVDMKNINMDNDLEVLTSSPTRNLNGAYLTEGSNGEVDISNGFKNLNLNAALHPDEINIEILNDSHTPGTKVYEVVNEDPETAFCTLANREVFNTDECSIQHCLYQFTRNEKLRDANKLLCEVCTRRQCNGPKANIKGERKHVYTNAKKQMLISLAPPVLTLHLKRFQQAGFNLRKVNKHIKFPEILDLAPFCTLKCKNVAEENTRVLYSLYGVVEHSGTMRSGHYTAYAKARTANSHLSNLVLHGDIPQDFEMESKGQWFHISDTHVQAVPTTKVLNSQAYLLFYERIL
USP24, sequence (Q9UPU5 whole entry): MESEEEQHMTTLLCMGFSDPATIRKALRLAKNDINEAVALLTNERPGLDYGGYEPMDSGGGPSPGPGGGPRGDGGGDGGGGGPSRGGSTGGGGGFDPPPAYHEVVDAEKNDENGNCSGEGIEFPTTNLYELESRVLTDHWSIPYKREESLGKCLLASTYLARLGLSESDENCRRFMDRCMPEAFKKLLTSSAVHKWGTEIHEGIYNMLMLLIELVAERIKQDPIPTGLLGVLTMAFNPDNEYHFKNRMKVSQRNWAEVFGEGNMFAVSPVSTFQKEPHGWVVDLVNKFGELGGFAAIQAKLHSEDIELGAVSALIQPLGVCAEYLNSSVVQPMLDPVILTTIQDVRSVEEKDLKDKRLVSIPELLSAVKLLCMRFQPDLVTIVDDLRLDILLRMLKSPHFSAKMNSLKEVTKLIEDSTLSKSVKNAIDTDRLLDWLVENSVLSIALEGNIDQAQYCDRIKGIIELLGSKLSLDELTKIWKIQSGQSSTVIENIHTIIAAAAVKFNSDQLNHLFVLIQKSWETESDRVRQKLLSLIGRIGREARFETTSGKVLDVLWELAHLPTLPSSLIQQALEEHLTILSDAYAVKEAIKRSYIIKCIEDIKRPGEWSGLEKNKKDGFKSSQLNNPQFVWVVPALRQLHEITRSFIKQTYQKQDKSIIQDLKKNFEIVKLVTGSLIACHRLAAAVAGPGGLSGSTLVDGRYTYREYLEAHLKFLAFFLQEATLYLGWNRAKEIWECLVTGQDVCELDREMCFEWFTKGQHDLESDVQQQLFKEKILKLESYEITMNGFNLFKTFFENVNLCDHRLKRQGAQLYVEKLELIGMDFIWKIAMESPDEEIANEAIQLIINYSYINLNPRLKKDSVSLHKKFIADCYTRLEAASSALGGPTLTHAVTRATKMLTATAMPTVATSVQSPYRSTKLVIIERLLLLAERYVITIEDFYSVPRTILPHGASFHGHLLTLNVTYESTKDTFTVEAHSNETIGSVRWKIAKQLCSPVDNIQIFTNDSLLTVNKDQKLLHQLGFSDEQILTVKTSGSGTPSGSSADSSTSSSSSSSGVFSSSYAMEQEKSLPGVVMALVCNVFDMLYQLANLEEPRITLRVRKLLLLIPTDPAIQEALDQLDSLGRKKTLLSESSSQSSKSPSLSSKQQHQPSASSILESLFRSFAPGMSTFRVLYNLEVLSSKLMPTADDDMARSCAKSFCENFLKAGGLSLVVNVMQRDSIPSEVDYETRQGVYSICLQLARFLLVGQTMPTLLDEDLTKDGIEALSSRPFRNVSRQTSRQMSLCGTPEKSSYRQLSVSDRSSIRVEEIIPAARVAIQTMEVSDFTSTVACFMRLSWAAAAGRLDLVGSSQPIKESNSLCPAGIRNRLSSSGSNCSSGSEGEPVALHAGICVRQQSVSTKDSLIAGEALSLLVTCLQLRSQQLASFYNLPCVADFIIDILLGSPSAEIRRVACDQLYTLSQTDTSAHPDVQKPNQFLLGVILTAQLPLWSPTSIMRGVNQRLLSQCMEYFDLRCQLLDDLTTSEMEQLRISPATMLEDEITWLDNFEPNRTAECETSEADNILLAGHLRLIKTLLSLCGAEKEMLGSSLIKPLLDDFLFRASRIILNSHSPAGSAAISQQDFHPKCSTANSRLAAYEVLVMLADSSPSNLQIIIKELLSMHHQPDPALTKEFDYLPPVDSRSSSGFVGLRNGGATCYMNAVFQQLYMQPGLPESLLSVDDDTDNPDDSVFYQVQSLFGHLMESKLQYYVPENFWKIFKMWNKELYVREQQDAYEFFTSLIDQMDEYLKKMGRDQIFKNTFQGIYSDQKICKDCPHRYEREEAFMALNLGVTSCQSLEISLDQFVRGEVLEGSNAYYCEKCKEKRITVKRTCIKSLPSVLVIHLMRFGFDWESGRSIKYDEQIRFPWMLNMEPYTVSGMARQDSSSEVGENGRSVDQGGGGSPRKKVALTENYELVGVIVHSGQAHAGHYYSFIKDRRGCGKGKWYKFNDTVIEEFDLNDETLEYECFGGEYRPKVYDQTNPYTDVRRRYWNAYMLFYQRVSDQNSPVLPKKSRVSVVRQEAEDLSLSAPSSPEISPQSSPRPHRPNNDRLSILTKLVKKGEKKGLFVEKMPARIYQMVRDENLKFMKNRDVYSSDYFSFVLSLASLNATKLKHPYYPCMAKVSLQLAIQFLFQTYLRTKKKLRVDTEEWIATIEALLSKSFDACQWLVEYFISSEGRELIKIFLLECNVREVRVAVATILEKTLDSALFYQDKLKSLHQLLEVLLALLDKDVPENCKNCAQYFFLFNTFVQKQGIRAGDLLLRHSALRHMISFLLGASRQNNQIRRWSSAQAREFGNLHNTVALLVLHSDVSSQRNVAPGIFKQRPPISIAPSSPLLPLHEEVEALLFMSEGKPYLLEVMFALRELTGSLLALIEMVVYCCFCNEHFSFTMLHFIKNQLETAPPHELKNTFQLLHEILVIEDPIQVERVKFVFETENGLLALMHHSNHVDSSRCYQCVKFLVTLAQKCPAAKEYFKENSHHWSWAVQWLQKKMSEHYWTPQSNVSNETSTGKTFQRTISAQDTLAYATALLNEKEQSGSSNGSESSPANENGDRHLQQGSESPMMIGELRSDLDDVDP

Cc1nnc(C(NC(=O)CCl)c2ccccc2)n1C (stereo not given)
inactive: [1] -0.384 | [2] 0.626 | [3] 0.636 | [4] 0.465 | [5] 0.507
